Active and inactive are the calls of the source. Rule for the calls: active = hit-call score of the fitted dose curve at least 0.9, where 1 is the maximum; inactive = score below 0.9.

Conditions in all cases: mRNA level, 48 h; actives raise or lower the signal
Read-out in assay [1]: Lipoprotein lipase (LPL), LPL (gene 4023)
Description: LTEA_HepaRG_LPL: Life Technologies and Expression Analysis (LTEA) Assay for Lipoprotein lipase (LPL) using HepaRG (AID 2283515). In a few lines: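 Differentiated HepaRG cells, plated 48 h, then exposed 48 h in serum-free induction medium to 8 concentrations (top 100 uM, half-log steps) in 0.5% DMSO, duplicate. LPL mRNA measured by qRT-PCR, normalized to ACTB, GAPDH and POLR2A.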

Read-out in assay [2]: MicroRNA 122 (MIR122), gene 406906
As to the kind of experiment: LTEA_HepaRG_MIR122: Life Technologies and Expression Analysis (LTEA) Assay for MicroRNA 122 (MIR122) using HepaRG (AID 2283516). Note: the transcript read is the microRNA miR-122. In a few lines:
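Differentiated human HepaRG cells in serum-free induction medium exposed 48 h to 8 half-log concentrations from 100 uM in 0.5% DMSO, duplicate. MIR122 quantified by Fluidigm TaqMan qRT-PCR, normalised to ACTB, GAPDH, POLR2A; fold change fitted bidirectionally versus DMSO.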

Read-out in assay [3]: matrix metalloproteinase-10 (MMP10), MMP10 (gene 4319)
Description: LTEA_HepaRG_MMP10: Life Technologies and Expression Analysis (LTEA) Assay for matrix metalloproteinase-10 (MMP10) using HepaRG (AID 2283517). In a few lines:
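Differentiated HepaRG cells in serum-free induction medium exposed 48 h in duplicate to 8-point half-log series up to 100 uM in 0.5% DMSO. mRNA quantified by qRT-PCR, normalised to ACTB, GAPDH, POLR2A; bidirectional fit versus DMSO.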

Read-out in a further assay: MYC, MYC (gene 4609)
As to the kind of experiment: LTEA_HepaRG_MYC: Life Technologies and Expression Analysis (LTEA) Assay for MYC using HepaRG (AID 2283518). Summed up:
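Differentiated human HepaRG cells, plated 48 h then switched to serum-free induction medium, were exposed in duplicate for 48 h to 8-point half-log series up to 100 uM in 0.5% DMSO. MYC mRNA measured by qRT-PCR, normalized to ACTB/GAPDH/POLR2A.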

Read-out in assay [4]: matrix metalloproteinase-3 (MMP3), MMP3 (gene 4314)
Description: LTEA_HepaRG_MMP3: Life Technologies and Expression Analysis (LTEA) Assay for matrix metalloproteinase-3 (MMP3) using HepaRG (AID 2283519). In a few lines:
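HepaRG cells (~100,000/well) in serum-free induction medium were dosed in duplicate for 48 h with an 8-point half-log series from 100 uM, 0.5% DMSO. MMP3 mRNA was quantified by Fluidigm TaqMan qRT-PCR, normalized to three housekeeping genes.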

Read-out in assay [5]: Paternally Expressed 10 (PEG10), PEG10 (gene 23089)
Description: LTEA_HepaRG_PEG10: Life Technologies and Expression Analysis (LTEA) Assay for Paternally Expressed 10 (PEG10) using HepaRG (AID 2283520). Summed up: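 Differentiated HepaRG cells exposed 48 h in serum-free induction medium to eight half-log concentrations topping at 100 uM, 0.5% DMSO, in duplicate. PEG10 mRNA quantified by TaqMan qRT-PCR, normalized to ACTB, GAPDH and POLR2A; bidirectional fit versus DMSO.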

Read-out in assay [6]: Nuclear factor NF-kappa-B p105 subunit (Homo sapiens) (UniProt P19838)
Description: LTEA_HepaRG_NFKB1: Life Technologies and Expression Analysis (LTEA) Assay for Nuclear Factor Kappa B Subunit 1 (NFKB1) using HepaRG (AID 2283521).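 Note: TaqMan qRT-PCR transcript normalised to ACTB GAPDH and POLR2A housekeeping genes.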 In a few lines: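 Differentiated human HepaRG cells in serum-free induction medium with 0.5% DMSO were exposed for 48 h to eight half-log concentrations, top 100 uM, in duplicate. NFKB1 mRNA measured by Fluidigm TaqMan qRT-PCR, normalised to ACTB, GAPDH and POLR2A; bidirectional fit versus DMSO.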

Read-out in assay [7]: Protein phosphatase 2A (PPP2R4), PTPA (gene 5524)
As to the kind of experiment: LTEA_HepaRG_PPP2R4: Life Technologies and Expression Analysis (LTEA) Assay for Protein phosphatase 2A (PPP2R4) using HepaRG (AID 2283522). Summed up:
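Differentiated human HepaRG cells in serum-free induction medium were exposed 48 h to 8 concentrations (top 100 µM, half-log steps, duplicate) in 0.5% DMSO. PPP2R4 mRNA was measured by TaqMan qRT-PCR, normalised to ACTB, GAPDH and POLR2A, and fitted bidirectionally versus DMSO.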

Read-out in assay [8]: Phosphatase and tensin (PTEN), PTEN (gene 5728)
Description: LTEA_HepaRG_PTEN: Life Technologies and Expression Analysis (LTEA) Assay for Phosphatase and tensin (PTEN) using HepaRG (AID 2283523). Summed up: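 HepaRG cells, 48 h after plating, exposed in duplicate for 48 h in serum-free induction medium to 8 half-log concentrations up to 100 uM (0.5% DMSO). PTEN mRNA by qRT-PCR, normalized to ACTB, GAPDH, POLR2A; bidirectional fit versus DMSO.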

Read-out in assay [9]: solute carrier (SLC22A1), SLC22A1 (gene 6580)
Description: LTEA_HepaRG_SLC22A1: Life Technologies and Expression Analysis (LTEA) Assay for solute carrier (SLC22A1) using HepaRG (AID 2283524). In a few lines: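 Differentiated human HepaRG cells in serum-free induction medium, exposed 48 h in duplicate to 8-point half-log series from 100 µM top in 0.5% DMSO. SLC22A1 mRNA by TaqMan qRT-PCR normalized to ACTB, GAPDH, POLR2A; bidirectional fit versus DMSO.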

Read-out in assay [10]: Pyruvate Dehydrogenase Kinase 4 (PDK4), PDK4 (gene 5166)
As to the kind of experiment: LTEA_HepaRG_PDK4: Life Technologies and Expression Analysis (LTEA) Assay for Pyruvate Dehydrogenase Kinase 4 (PDK4) using HepaRG (AID 2283525). In a few lines: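 HepaRG cells plated 48 h, then switched to serum-free induction medium and exposed in duplicate for 48 h to 8 half-log concentrations from 100 uM in 0.5% DMSO. PDK4 mRNA measured by qRT-PCR, normalized to ACTB, GAPDH and POLR2A; bidirectional fit versus DMSO.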

Read-out in assay [11]: NAD(P)H dehydrogenase [quinone] 1 (NQO1), NQO1 (gene 1728)
Description: LTEA_HepaRG_NQO1: Life Technologies and Expression Analysis (LTEA) Assay for NAD(P)H dehydrogenase [quinone] 1 (NQO1) using HepaRG (AID 2283526). Summed up: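 Differentiated human HepaRG cells in serum-free induction medium, dosed in duplicate for 48 h at 8 half-log concentrations up to 100 uM in 0.5% DMSO. NQO1 mRNA by qRT-PCR normalized to ACTB, GAPDH, POLR2A; bidirectional fit versus DMSO baseline.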

Read-out in assay [12]: Nuclear factor erythroid 2-related factor 2 (Homo sapiens) (UniProt Q16236)
As to the kind of experiment: LTEA_HepaRG_NFE2L2: Life Technologies and Expression Analysis (LTEA) Assay for Nuclear factor erythroid 2-related factor 2 (NFE2L2) Transcription Factor using HepaRG (AID 2283527).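 For outcome: TaqMan qRT-PCR transcript level normalised to ACTB GAPDH and POLR2A housekeeping genes.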 Summed up:
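Differentiated human HepaRG cells, serum-free induction medium, exposed 48 h in duplicate to eight half-log concentrations up to 100 uM in 0.5% DMSO. NFE2L2 mRNA by Fluidigm TaqMan qRT-PCR, normalised to ACTB, GAPDH, POLR2A; bidirectional change versus DMSO.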

Read-out in assay [13]: succinate dehydrogenase complex iron sulfur subunit B (SDHB), SDHB (gene 6390)
As to the kind of experiment: LTEA_HepaRG_SDHB: Life Technologies and Expression Analysis (LTEA) Assay for succinate dehydrogenase complex iron sulfur subunit B (SDHB) using HepaRG (AID 2283528). Summed up: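 HepaRG cells (~100,000/well, plated 48 h) exposed in duplicate for 48 h in serum-free induction medium to 8-point half-log series from 100 uM in 0.5% DMSO; mRNA by qRT-PCR normalised to ACTB, GAPDH, POLR2A; bidirectional fit versus DMSO.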

Read-out in assay [14]: Signal transducer and activator of transcription 3 (Homo sapiens) (UniProt P40763)
As to the kind of experiment: LTEA_HepaRG_STAT3: Life Technologies and Expression Analysis (LTEA) Assay for Signal transducer and activator of transcription (STAT3) using HepaRG (AID 2283529). In a few lines: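 Differentiated HepaRG cells, serum-free induction medium, dosed 48 h in duplicate, 8 half-log concentrations from 100 uM in 0.5% DMSO. STAT3 mRNA by qRT-PCR, normalised to ACTB, GAPDH, POLR2A; bidirectional fit versus DMSO.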

Read-out in assay [15]: solute carrier (SLCO1B1), SLCO1B1 (gene 10599)
Description: LTEA_HepaRG_SLCO1B1: Life Technologies and Expression Analysis (LTEA) Assay for solute carrier (SLCO1B1) using HepaRG (AID 2283530). Summed up:
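Differentiated human HepaRG cells, plated 48 h, switched to serum-free induction medium and exposed in duplicate for 48 h to 8 half-log concentrations (top 100 uM) in 0.5% DMSO. SLCO1B1 mRNA by TaqMan qRT-PCR, normalized to ACTB/GAPDH/POLR2A.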

Read-out in assay [16]: sulfotransferase 2A1 (SULT2A1), SULT2A1 (gene 6822)
As to the kind of experiment: LTEA_HepaRG_SULT2A1: Life Technologies and Expression Analysis (LTEA) Assay for sulfotransferase 2A1 (SULT2A1) using HepaRG (AID 2283531). In a few lines:
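Differentiated human HepaRG cells in serum-free induction medium were exposed for 48 h to eight half-log concentrations (top 100 uM, 0.5% DMSO). SULT2A1 mRNA was measured by qRT-PCR, normalized to ACTB, GAPDH and POLR2A, and fitted bidirectionally against DMSO.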

Read-out in assay [17]: Transforming Growth Factor (TGFA), TGFA (gene 7039)
As to the kind of experiment: LTEA_HepaRG_TGFA: Life Technologies and Expression Analysis (LTEA) Assay for Transforming Growth Factor (TGFA) using HepaRG (AID 2283532). Summed up:
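Differentiated HepaRG cells exposed 48 hours in serum-free induction medium, 0.5% DMSO vehicle, 8-point half-log series from 100 uM, in duplicate. TGFA mRNA by TaqMan qRT-PCR, normalised to ACTB, GAPDH, POLR2A; bidirectional fit versus DMSO.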

Read-out in assay [18]: Transforming Growth Factor (TGFB1), TGFB1 (gene 7040)
As to the kind of experiment: LTEA_HepaRG_TGFB1: Life Technologies and Expression Analysis (LTEA) Assay for Transforming Growth Factor (TGFB1) Transporter using HepaRG (AID 2283533). Summed up:
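Differentiated human HepaRG cells in serum-free induction medium were exposed in duplicate for 48 h to eight concentrations (top 100 uM, half-log steps, 0.5% DMSO). TGFB1 mRNA was quantified by qRT-PCR, normalized to ACTB, GAPDH, POLR2A, and fitted bidirectionally against DMSO.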

Read-out in another assay: TIMP1, TIMP1 (gene 7076)
As to the kind of experiment: LTEA_HepaRG_TIMP1: Life Technologies and Expression Analysis (LTEA) Assay for TIMP1 using HepaRG (AID 2283534).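 Note: TaqMan qRT-PCR signal normalized to ACTB GAPDH and POLR2A housekeeping genes.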 In a few lines: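 Differentiated human HepaRG cells in serum-free induction medium were exposed 48 h to chemicals (8 half-log concentrations, top 100 uM, 0.5% DMSO). TIMP1 mRNA was quantified by TaqMan qRT-PCR, normalized to ACTB/GAPDH/POLR2A; bidirectional fit versus DMSO.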

Nuclear factor erythroid 2-related factor 2 (Homo sapiens), sequence (Q16236 whole entry, looked up): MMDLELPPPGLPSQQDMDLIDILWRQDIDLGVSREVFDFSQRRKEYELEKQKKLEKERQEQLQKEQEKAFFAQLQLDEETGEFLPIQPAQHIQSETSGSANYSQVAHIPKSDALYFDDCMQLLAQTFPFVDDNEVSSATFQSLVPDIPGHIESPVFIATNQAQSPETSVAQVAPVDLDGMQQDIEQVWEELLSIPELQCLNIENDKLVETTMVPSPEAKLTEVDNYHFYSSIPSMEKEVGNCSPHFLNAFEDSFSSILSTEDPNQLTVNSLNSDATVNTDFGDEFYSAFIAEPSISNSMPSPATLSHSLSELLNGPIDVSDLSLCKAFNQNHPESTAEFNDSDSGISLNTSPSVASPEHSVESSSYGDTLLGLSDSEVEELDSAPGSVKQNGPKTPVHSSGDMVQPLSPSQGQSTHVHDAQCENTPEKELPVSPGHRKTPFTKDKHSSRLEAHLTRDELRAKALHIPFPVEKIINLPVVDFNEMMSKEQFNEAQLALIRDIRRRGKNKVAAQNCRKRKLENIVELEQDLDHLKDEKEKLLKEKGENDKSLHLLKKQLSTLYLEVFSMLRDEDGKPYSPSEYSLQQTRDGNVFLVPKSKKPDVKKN
Signal transducer and activator of transcription 3 (Homo sapiens), sequence (P40763 whole entry, looked up): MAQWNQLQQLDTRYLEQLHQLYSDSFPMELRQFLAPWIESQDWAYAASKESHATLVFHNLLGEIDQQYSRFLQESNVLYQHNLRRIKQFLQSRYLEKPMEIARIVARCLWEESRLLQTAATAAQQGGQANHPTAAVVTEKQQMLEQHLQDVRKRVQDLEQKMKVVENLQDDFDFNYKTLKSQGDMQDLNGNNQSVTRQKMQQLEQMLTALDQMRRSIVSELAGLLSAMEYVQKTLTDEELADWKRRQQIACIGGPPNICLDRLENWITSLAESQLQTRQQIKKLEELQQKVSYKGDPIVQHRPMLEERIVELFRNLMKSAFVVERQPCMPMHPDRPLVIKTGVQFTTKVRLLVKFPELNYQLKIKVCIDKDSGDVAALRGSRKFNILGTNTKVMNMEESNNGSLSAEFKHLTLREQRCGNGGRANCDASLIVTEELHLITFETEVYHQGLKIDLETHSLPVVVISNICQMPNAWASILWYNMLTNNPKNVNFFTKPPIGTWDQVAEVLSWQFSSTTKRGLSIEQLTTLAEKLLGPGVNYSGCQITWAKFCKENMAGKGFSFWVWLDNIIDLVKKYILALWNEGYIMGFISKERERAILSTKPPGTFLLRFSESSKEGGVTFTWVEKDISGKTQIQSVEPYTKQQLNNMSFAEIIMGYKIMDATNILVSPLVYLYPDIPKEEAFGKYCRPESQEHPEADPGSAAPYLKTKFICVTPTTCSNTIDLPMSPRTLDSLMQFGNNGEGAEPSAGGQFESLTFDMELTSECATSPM
Nuclear factor NF-kappa-B p105 subunit (Homo sapiens), sequence (P19838 whole entry, looked up): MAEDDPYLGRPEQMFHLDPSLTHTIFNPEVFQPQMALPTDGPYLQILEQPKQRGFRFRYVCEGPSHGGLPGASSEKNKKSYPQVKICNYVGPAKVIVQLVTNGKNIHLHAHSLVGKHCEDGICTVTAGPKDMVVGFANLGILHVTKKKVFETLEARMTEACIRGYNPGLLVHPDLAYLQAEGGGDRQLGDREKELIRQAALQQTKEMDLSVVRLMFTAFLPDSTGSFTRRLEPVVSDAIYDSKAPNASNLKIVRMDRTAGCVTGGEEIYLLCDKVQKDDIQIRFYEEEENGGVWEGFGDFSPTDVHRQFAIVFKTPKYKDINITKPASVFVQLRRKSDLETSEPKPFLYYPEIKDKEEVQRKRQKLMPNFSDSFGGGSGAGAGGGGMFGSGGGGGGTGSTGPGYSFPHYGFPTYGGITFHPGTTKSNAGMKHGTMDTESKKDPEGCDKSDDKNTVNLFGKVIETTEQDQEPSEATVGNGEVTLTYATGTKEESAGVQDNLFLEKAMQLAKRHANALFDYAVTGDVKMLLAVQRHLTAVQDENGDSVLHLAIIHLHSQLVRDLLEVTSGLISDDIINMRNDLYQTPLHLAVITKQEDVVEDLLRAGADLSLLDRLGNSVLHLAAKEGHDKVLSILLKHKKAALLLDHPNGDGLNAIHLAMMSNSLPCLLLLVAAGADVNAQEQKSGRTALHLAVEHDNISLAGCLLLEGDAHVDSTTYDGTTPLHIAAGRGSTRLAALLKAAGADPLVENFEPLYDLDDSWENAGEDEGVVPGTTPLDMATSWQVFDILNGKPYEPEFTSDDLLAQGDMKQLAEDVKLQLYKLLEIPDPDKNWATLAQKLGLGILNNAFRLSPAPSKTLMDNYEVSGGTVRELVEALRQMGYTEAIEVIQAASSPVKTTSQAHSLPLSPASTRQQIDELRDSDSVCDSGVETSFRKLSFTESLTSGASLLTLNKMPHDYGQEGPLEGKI

On to `CC(Oc1ccc(Cl)cc1Cl)C(=O)O` (stereo not given), for which the outcome in assay [1] was “inactive”; in [2], “inactive”; in [3], “inactive”; with MYC, MYC (gene 4609) it was “inactive”; in assay [4], “inactive”; in assay [5], “inactive”. Besides, the compound was classed as inactive in assay [6], in assay [7], in [8], in [9], in assay [11] and in [12]. Also, the call in assay [13], in assay [14], in assay [15], in assay [16], in assay [17] and in assay [18] was inactive. In the assay with TIMP1, TIMP1 (gene 7076), the result was inactive. For the same compound, in [10], the AC50 is 50 µM (active).

Turning to `CCOc1cc(Oc2ccc(C(F)(F)F)cc2Cl)ccc1[N+](=O)[O-]`, the half-maximal activity concentration (AC50) in [1] was 21.4 µM (active); in assay [2], 37 µM (active); in [3] it was 50 µM (active); with MYC, MYC (gene 4609), 28.4 µM (active); in assay [5] it was 24.9 µM (active); in assay [9] it was 38.6 µM (active). Besides, the half-maximal activity concentration (AC50) in assay [12] is 21.9 µM (active); in [15], 20.6 µM (active); in [16] it was 35.3 µM (active); in assay [17] it was 15.3 µM (active); in assay [18], 19 µM (active). In addition, the result in assay [4], in assay [6], in assay [7], in assay [8], in [10] and in assay [11] was inactive. Further, the outcome in assay [13] is “inactive”; in [14], “inactive”; with TIMP1, TIMP1 (gene 7076), “inactive”.

As for `COc1nc(NC(C)C)nc(NC(C)C)n1`, the outcome in assay [1] was “inactive”; in [2], “inactive”; in [3] it was “inactive”; with MYC, MYC (gene 4609) it was “inactive”; in assay [4] it was “inactive”; in assay [5] it was “inactive”. Also, the compound was called inactive in assay [6], in assay [7], in assay [8], in assay [9], in assay [10] and in assay [11]. For the same compound, the call in [12], in [13], in assay [14], in assay [15], in [16] and in [17] was inactive. Further, the outcome was “inactive” in assay [18] and “inactive” with TIMP1, TIMP1 (gene 7076).

These data come from PubChem BioAssay (EPA / NIEHS).
